Source: PubChem BioAssay AID504333 (National Center for Advancing Translational Sciences (NCATS), 2011)
Hit rate of the full screen: of about 360,000 compounds, about 16,000 (4.4%) were called active. Not shown: some 9% with an inconclusive outcome. The call rests on the fitted dose curve; in most records, active means well fitted inhibition curve with a large enough effect; inconclusive means small, poorly fitted or top-dose-only effect; inactive means no such curve, though single readings can be large or run the other way. This excerpt belongs to a sample that is enriched for actives.

Target: Bromodomain adjacent to zinc finger domain protein 2B (Homo sapiens) (UniProt Q9UIF8)
Sequence (Q9UIF8 whole entry, looked up, the tested form may be a part): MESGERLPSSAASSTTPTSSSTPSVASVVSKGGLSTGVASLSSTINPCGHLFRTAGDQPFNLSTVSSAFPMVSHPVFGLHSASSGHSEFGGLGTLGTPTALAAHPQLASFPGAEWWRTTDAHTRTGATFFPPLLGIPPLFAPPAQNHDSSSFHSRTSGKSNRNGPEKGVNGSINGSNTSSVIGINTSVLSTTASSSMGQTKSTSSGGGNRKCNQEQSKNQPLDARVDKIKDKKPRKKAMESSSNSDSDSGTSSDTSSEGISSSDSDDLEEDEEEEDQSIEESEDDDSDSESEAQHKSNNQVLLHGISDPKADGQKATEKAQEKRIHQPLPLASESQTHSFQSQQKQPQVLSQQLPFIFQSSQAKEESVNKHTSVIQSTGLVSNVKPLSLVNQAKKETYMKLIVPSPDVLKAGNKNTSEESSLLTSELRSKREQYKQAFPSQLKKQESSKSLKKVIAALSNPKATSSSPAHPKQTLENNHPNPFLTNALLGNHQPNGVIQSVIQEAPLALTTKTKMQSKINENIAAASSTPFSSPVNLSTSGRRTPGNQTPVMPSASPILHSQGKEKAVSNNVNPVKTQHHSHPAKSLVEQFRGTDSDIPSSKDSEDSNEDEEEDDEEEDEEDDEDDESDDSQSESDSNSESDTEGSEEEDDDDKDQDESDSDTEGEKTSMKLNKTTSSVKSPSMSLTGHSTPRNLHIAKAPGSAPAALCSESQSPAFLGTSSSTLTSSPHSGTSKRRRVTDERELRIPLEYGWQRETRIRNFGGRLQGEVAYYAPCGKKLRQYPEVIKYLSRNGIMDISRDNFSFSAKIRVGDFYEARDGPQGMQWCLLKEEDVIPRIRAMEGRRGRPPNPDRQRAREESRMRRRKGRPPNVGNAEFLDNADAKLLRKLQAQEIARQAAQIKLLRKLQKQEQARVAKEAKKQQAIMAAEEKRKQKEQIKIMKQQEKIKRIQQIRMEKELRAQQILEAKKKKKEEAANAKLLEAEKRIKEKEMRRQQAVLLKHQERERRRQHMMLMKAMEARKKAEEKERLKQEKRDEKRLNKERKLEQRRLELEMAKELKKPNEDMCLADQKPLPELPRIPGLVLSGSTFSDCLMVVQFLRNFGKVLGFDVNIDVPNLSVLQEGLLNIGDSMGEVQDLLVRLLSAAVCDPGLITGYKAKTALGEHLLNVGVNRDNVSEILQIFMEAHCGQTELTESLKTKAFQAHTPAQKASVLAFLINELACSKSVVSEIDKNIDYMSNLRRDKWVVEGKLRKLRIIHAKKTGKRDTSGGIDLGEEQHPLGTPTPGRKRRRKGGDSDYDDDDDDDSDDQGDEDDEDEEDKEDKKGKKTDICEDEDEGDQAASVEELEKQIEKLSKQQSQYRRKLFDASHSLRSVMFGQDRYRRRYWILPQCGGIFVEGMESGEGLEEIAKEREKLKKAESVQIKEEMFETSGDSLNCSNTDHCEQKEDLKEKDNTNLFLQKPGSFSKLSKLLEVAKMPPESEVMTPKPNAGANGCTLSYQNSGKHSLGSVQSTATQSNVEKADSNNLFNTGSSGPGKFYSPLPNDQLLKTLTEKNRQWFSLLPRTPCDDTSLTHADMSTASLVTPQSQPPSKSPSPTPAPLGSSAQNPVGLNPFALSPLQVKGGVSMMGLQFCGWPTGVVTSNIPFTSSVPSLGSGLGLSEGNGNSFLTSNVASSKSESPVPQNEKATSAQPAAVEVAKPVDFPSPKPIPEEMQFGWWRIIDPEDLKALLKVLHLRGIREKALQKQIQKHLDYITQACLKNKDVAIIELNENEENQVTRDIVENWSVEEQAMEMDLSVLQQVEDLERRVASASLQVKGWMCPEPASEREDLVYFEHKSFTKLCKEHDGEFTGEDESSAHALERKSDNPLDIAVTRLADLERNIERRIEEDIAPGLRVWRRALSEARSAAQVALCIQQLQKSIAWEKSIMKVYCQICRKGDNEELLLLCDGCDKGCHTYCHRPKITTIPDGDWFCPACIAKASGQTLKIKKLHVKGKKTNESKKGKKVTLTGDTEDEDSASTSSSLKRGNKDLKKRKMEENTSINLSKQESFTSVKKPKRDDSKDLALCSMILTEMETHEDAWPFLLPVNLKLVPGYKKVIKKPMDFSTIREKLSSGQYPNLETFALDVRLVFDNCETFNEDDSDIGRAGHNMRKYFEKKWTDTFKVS
Test: qHTS Assay for Inhibitors of BAZ2B; further: nearly all actives have a fitted effect of over 60% in size
Details: AlphaScreen BAZ2B-H3K14Ac peptide displacement; series mostly up to 114 µM
Outline: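 AlphaScreen displacement: compounds (up to 110uM) incubated 30 min at room temperature with a preformed 50 nM BAZ2B/50 nM biotinylated H3K14Ac peptide complex in PBS pH 7.4 with Tween-20. Donor and acceptor beads at 10 ug/mL final added, 20 min light-protected before reading.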
Potency means the concentration at half of the fitted maximal effect.

Potency, active:
CCOc1ccc(NCCC(=O)c2ccc3c(c2)OCO3)cc1 39.8 µM
C=CCc1cc(C)ccc1OCCCn1ccnc1 31.6 µM
CSc1ccc(/C=N/N2CCN(Cc3ccccc3Cl)CC2)cc1 25.1 µM
Cc1n[nH]c(=O)nc1N/N=C/c1cccs1 17.8 µM
CN(C)/N=C/c1cc(Cl)cc([N+](=O)[O-])c1O 44.7 µM
CCCCN(C)CCNC(=O)CSCc1ccc(C)cc1 50.1 µM
Cc1ccc(NC(=O)CCCn2c(=O)c3cccn3c3ccccc32)cc1Cl 50.1 µM
CC1=CC(C)(C)Nc2ccc(OC(=O)CN3C(=O)C4CCCCC4C3=O)cc21 (stereo unspecified) 56.2 µM
Nc1ccc(N=Nc2ccccc2Cl)c(N)n1 25.1 µM
COc1ccc(Cl)cc1NC(=O)CN(C)Cc1ccc(OC)c(OC)c1 20 µM
CS(=O)(=O)c1ccc2c(c1)SC1=NC(=O)/C(=C/c3ccco3)C(=N)N12 50.1 µM
Cc1ccc(OCCSc2nc(-c3cccs3)nc3cc(=O)[nH]n23)cc1Cl 50.1 µM
COc1cc(-c2nnc(NC(=O)C3=COCCO3)o2)cc(OC)c1OC 39.8 µM
O=C(Nc1cccnc1)c1cc2cc(Br)ccc2oc1=O 79.4 µM
O=C1CSC(=S)N1/N=C/c1ccc(O)c([N+](=O)[O-])c1 50.1 µM
Clc1cccc(CN2COc3c(cc(Cl)c4cccnc34)C2)c1 28.2 µM
CCOC(=O)c1ccc(NC(=O)c2c(NCc3cccs3)sc3c2CCCC3)cc1 28.2 µM
O=C(O)C1CCN(c2ccc([N+](=O)[O-])cc2[N+](=O)[O-])CC1 56.2 µM
O=C(CSc1nccn1-c1ccc(F)cc1)Nc1cccc2ccccc12 7.94 µM
Cc1cccc2nc(-c3ccc(Cl)s3)c(Nc3ccc4c(c3)OCCO4)n12 12.6 µM
Oc1ccc(Br)cc1/C=N/Nc1ccccn1 31.6 µM
CCOc1cc(CNCc2ccccn2)ccc1OCC(=O)NC(C)(C)C 50.1 µM
COc1ccccc1/C=N/N1CCN(Cc2ccccc2Cl)CC1 44.7 µM
CC1=NN(Cc2ccccc2)C(=O)/C1=C/c1ccc(N(C)C)cc1 2 µM

Potency, inactive:
CCc1cc2c(cc3c(=O)n(CC(=O)NCc4cccc(Cl)c4)nc(CC)n32)s1
COc1ccc(Cl)cc1NC(=O)CCC(=O)c1ccc(C)cc1
Cc1ccc(NC(=O)CSCC(=O)Nc2sccc2C#N)cc1
Cc1cc(O)c(C(c2ccccc2)N2CCN(c3ccccc3F)CC2)c(=O)n1Cc1ccco1 (stereo unspecified)
Cc1cccc(C(=O)N2CCc3cc(CNC(=O)Cc4ccc(F)cc4)ccc32)c1
Cc1ccc(C)n1-c1nnc(N2CCC(C(=O)NCc3ccccc3Cl)CC2)s1
CCOC(=O)c1ccc(NC(=O)Cc2cccs2)cc1
O=S(=O)(Nc1ccc2nc(-c3cccc(Cl)c3)oc2c1)c1ccccc1
O=C(COc1ccccc1[N+](=O)[O-])N/N=C/c1ccc[nH]1
Cc1oc(-c2ccccc2)nc1Cn1c(SCc2cccc(C(F)(F)F)c2)nc2cccnc21
COc1ccccc1CNCc1cccs1
CC1CC(=O)Nc2ccccc2N1S(=O)(=O)c1cccs1 (stereo unspecified)
Cc1ccccc1C(=O)Nc1sc2c(c1C(=O)N1CCC(C)CC1)CCCC2
COc1ccc(CNC(=O)CSc2nc3ccccc3nc2Cc2ccccc2)cc1
O=C(COc1ccc(/C=N/NC(=O)c2ccc(O)cc2)cc1)Nc1ccc([N+](=O)[O-])cc1
Cc1ccc(NC(=O)CSc2nnc3[nH]c(=O)cc(C)n23)cc1Cl
COc1ccc(C)cc1-n1c(-c2ccc(C)cc2)cc2c1CC(C)(C)CC2=O
COCCCNC(=O)Cn1cc(/C=C(\C#N)C(=O)N2CCN(c3ccccc3)CC2)c2ccccc21
Cc1cccc(NC(=O)N2CCC(CN3CCc4ccccc4C3)CC2)c1C
O=C(CSCc1cnn(-c2ccccc2)c1-n1cccc1)NCc1ccccc1Br
Cc1cccc(C)c1OCC(=O)NC(Cc1c[nH]c2ccccc12)C(=O)O (stereo unspecified)
O=[N+]([O-])c1ccccc1OCCCCN1CCCCC1
CCOCCCNC(=O)c1c(NC(=O)Cc2coc3ccc(C)cc23)sc2c1CCC2
CCOc1ccc(CCNC(=O)c2csc3c2CCCCC3)cc1
CCOc1ccc(NC(=O)c2cc3c(=O)n(Cc4cccs4)ccc3nc2C)cc1
CCc1nnc(NC(=O)c2ccc(S(=O)(=O)NC3CCCCC3)cc2)s1
O=C(CCc1nc(CN2CCN(S(=O)(=O)c3ccc(Br)cc3)CC2)no1)N1CCCCC1
O=C(CSc1nc(=O)n(Cc2cccnc2)c2c1CCC2)Nc1ccc(F)cc1F
O=C(NCCCO)c1nn(-c2ccc(Cl)cc2)nc1CO
COc1ccc(CC(=O)N/N=C/c2cc([N+](=O)[O-])cc(Br)c2O)cc1
NC(=O)CSc1nc2c(oc3ccccc32)c(=O)n1Cc1ccccc1
CCN(c1ncnc2c1cnn2-c1ccc(C)cc1)C1CCCCC1
Cc1nnc(SCC(=O)NCc2ccccc2Cl)c2nn(-c3ccccc3)c(C)c12
CC(C)(C)c1ccc(S(=O)(=O)Nc2ccc(O)c(Sc3nc4ccccc4s3)c2)cc1
Cc1ccc(NC(=O)c2ccc(CN3CC(=O)N4CCCCC4C3=O)cc2)c(Cl)c1 (stereo unspecified)
COc1cc(C(CC(=O)NCCC(C)C)N2Cc3ccccc3C2=O)cc(OC)c1OC (stereo unspecified)
COc1ccc(-c2cn3c(n2)sc2cc(C(=O)Nc4ccccc4F)ccc23)cc1
OCCNCc1cccc(OCc2ccccc2Cl)c1
Cc1ccc(-n2ccc(=O)c(C(=O)O)n2)cc1
CCN(C(=O)c1sc2cc(OC)ccc2c1Cl)c1ccccc1
CCOC(=O)c1cccc(NC(=O)c2cc(S(=O)(=O)N3CCCC(C)C3)cn2C)c1 (stereo unspecified)
Cc1oc2ncnc(N3CCOCC3)c2c1C(=O)NCCc1ccccc1
Brc1ccc(-c2csc(N/N=C/c3ccc4c(c3)OCO4)n2)cc1
COc1ccc(NC(=O)Nc2cccc(-c3noc(C)n3)c2)cc1
Cc1ccc(NC(=O)c2oc3ccccc3c2NC(=O)Cc2cccs2)cc1
Cc1ccc2nc(/C(C#N)=C/c3ccc(-c4ccc(C(=O)OC(C)C)cc4)o3)[nH]c2c1
CCCN(CCC)S(=O)(=O)c1ccc(C(=O)Nc2sc3c(c2C(=O)OC)CCN(CC)C3)cc1
CC1=Nc2cc(C(=O)N3CCC(C)CC3)ccc2Sc2ccc(Cl)cc21
COc1ccc(C(=O)C2CCCN(Cc3ccc4nonc4c3)C2)c(C)c1 (stereo unspecified)
O=S(=O)(NCc1ccccn1)c1ccc(F)cc1
CC(C)(C)OC(=O)N1CCC(NC(=O)c2[nH]cnc2C(=O)N[C@@H](Cc2ccccc2)C(=O)OCc2ccccc2)CC1
CC(=O)N1CCN(CC(c2ccccc2)c2ccccc2)CC1
COC(=O)c1ccc(NC(=O)CCc2c(C)nc3c(c(C)nn3-c3ccc(C)cc3)c2C)cc1
CSc1nc(-c2ccccc2Cl)nc2c1Cc1c(CO)cnc(C)c1O2
CCOc1cccc(CNC(=O)c2ccc(N3CCCC3)c(NC(=O)Nc3ccccc3CC)c2)c1
O=S(=O)(NCCc1nnc2ccc(SCc3ccc(Cl)cc3Cl)nn12)c1ccccc1
COc1ccc(CCC(=O)NCc2ccc3c(c2)CCN3C(=O)c2ccc(F)cc2)cc1
Cc1ccc(CCNC(=O)C2CCN(c3nnc(-n4cccc4CNc4ccc(C)cc4)s3)CC2)cc1
Cc1ccc(N/C=C/C(=O)c2ccccc2)cc1C
CC(CNC(=O)c1nnc(Cc2cccc(F)c2)o1)c1ccccc1 (stereo unspecified)
Cc1ccc(-n2c(C)cc(/C=N\NC(=O)CC(=O)NC(C)C)c2C)cc1
Clc1cccc(N=C2NN=C(c3ccc4c(c3)OCCO4)CS2)c1
COC(=O)c1ccc(NC(=O)CSc2n[nH]c(-c3ccccc3)n2)cc1
COc1ccc2c(c1OC)C(=O)N(c1ccc(O)cc1)C2
COc1cccc2cc(-c3nc(Cl)c4c5c(sc4n3)CC(C)CC5)c(=O)oc12 (stereo unspecified)
CCOC(=O)c1ccccc1NC(=O)CSc1nc2ccccc2c(=O)[nH]1
Fc1ccc(Nc2nc(SCc3ccccc3Cl)nc3ccccc23)cc1
N#Cc1c2c(c(-c3ccccc3)[nH]c1=O)CCCC2
c1ccc(COc2ccccc2CNCc2cccnc2)cc1
O=C(NC1CC(=O)N(c2ccc(F)cc2)C1)c1ccc(S(=O)(=O)N2CCCC2)cc1 (stereo unspecified)
COc1cccc(CNC(=O)Cn2c(=O)c3cccn3c3ccc(F)cc32)c1OC
Cc1cc(NC(=O)c2cccc(Cl)c2)ccc1-c1cc2ccccc2oc1=O
CC(C)c1ccc(NC(=O)Cn2nnc(C(=O)NCCc3ccccc3)c2N)cc1
COc1ccc(S(=O)(=O)n2nc(C)c(S(=O)(=O)N3CCCCCC3)c2C)cc1
O=c1c2ccccc2n(Cc2cccc(Cl)c2)c(=O)n1Cc1ccccc1
Cc1ccc(NC(=O)CSc2nc(CSc3ccc(C)cc3)cc(=O)[nH]2)cc1
O=C(Cc1ccccc1)n1nc(-c2ccccc2)nc1NCc1ccco1
Cc1cc(Cl)ccc1OCCCC(=O)NCc1ccccn1
COc1ccc(Cc2nc3ccc(C(=O)NCc4ccccc4C)cc3o2)cc1
O=C(CCc1ccccc1)NCc1ccc2c(c1)CCN2C(=O)c1ccccc1
COCCN1C(=O)N[C@@H](c2ccccc2)C(C(=O)OC)=C1C
O=S(=O)(c1ccccc1)c1nc(-c2ccccc2)oc1NCCCN1CCOCC1
